Measured values from article PMC10668032, “Altered binding affinity of SIX1-Q177R correlates with enhanced WNT5A and WNT pathway effector expression in Wilms tumor”.
In all, about 33,000 sequences were measured (“e-score”: median about -0.05, highest 2% from about 0.38 on). The list comes from a sample in which the highest values are over-represented; it also holds similar and randomly drawn sequences.

These sequences were tested against T1, SIX1-Q177R homeodomain (human, UniProt Q15475 108-198, Q177R) (assay: universal protein binding microarray; Universal all-10-mer PBM (8x60K, AMADID 030236), 300 nM GST-tagged protein, Alexa Fluor 488 anti-GST; buffer, salt, pH and temperature not stated (as in Berger); high values mean tight binding). Conditions: protein: ivt; tags: N-terminal GST; dsDNA, one strand shown.
T1 sequence: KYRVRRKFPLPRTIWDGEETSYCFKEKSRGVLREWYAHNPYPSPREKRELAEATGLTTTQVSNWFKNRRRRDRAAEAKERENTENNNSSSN
How it was run: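 GST-tagged homeodomains were made by in vitro transcription/translation and quantified by anti-GST western blot against a recombinant GST standard curve. They were applied in duplicate at 300 nM final concentration to universal 'all 10-mer' protein binding microarrays (8×60K format). Binding was quantified as 8-mer E-scores with the Universal PBM Analysis Suite.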
CCCATGGA was tested, and the binding signal was 0.189 ± 0.033 E-score. GAGGGTTA showed a binding signal of 0.185 ± 0.00774 E-score. ACGCCGCC was tested, and the binding signal was 0.153 ± 0.0249 E-score. GTATCCGA showed a binding signal of 0.312 ± 0.0026 E-score. For ACTATATC, the binding signal was 0.178 ± 0.0197 E-score. TCTACACA was tested, and the binding signal was 0.194 ± 0.0545 E-score. CCCCGGAC was tested, and the binding signal was 0.152 ± 0.0324 E-score. Work on AACGCCGT yielded a binding signal of 0.159 ± 0.0311 E-score. ACGACACC gave a binding signal of 0.487 ± 0.00563 E-score. Work on GACCCCCC yielded a binding signal of 0.248 ± 0.0557 E-score. With CCTGCACC the binding signal was 0.16 ± 0.00461 E-score. GGGACCCC showed a binding signal of 0.211 ± 0.0329 E-score. For AACCGGGT, the binding signal was 0.218 ± 0.0414 E-score. AGTGGTAG gave a binding signal of 0.157 ± 0.00503 E-score. Sequence CAATAGGG has a binding signal of 0.2 ± 0.0026 E-score. With GAGAATAC the binding signal was 0.194 ± 0.00365 E-score. ACACCGAG gave a binding signal of 0.4783 ± 0.00449 E-score. Work on CGTGTTGC yielded a binding signal of 0.333 ± 0.0224 E-score. Sequence GACACGCC has a binding signal of 0.4444 ± 0.00225 E-score. With ATGTACCC the binding signal was 0.19 ± 0.00303 E-score. With ACCGGGGG the binding signal was 0.238 ± 0.00986 E-score. Sequence ACACTCCC has a binding signal of 0.404 ± 0.00738 E-score. GCGTACAC showed a binding signal of 0.4123 ± 0.00366 E-score. Sequence ACTGGCAC has a binding signal of 0.152 ± 0.00487 E-score. With CAACACTA the binding signal was 0.34 ± 0.0042 E-score. AGTGTTAC was tested, and the binding signal was 0.387 ± 0.0129 E-score. With ACCTGGAG the binding signal was 0.222 ± 0.0157 E-score. In the case of TAGCTACA, the binding signal is reported as 0.209 ± 0.0332 E-score. With GCGACACA the binding signal was 0.262 ± 0.0569 E-score. Sequence GGGGTAGA has a binding signal of 0.194 ± 0.0142 E-score. In the case of GGGTGTAA, the binding signal is reported as 0.478 ± 0.01 E-score. Sequence ACGATCCG has a binding signal of 0.232 ± 0.0258 E-score. ACCCGAAC showed a binding signal of 0.173 ± 0.0027 E-score. Work on AAAAGGTG yielded a binding signal of 0.195 ± 0.0717 E-score. ACCCCGAG gave a binding signal of 0.317 ± 0.0221 E-score. In the case of CACACCCA, the binding signal is reported as 0.382 ± 0.038 E-score. For TGTCAAAA, the binding signal was 0.198 ± 0.0336 E-score. Sequence AGACCCCG has a binding signal of 0.281 ± 0.0369 E-score. Sequence ACTATGCG has a binding signal of 0.17 ± 0.0186 E-score. For CCGTACCC, the binding signal was 0.1577 ± 0.00155 E-score. For AAGTGTCC, the binding signal was 0.332 ± 0.00652 E-score. For CCCGCCCG, the binding signal was 0.233 ± 0.0272 E-score. AACACACG was tested, and the binding signal was 0.231 ± 0.0156 E-score. AGGCGACA was tested, and the binding signal was 0.25 ± 0.0166 E-score. Sequence CACTAATG has a binding signal of 0.164 ± 0.0232 E-score. For CGACACTC, the binding signal was 0.437 ± 0.00883 E-score. For GTGTCGCA, the binding signal was 0.442 ± 0.0148 E-score. Sequence ACCAAGAG has a binding signal of 0.213 ± 0.0142 E-score. CTGTACAC was tested, and the binding signal was 0.41165 ± 0.000233 E-score. ACACACCT was tested, and the binding signal was 0.386 ± 0.00817 E-score. With CACTCCTG the binding signal was 0.335 ± 0.0105 E-score. Work on GTTGTACA yielded a binding signal of 0.223 ± 0.0201 E-score. CGGTACAC was tested, and the binding signal was 0.4352 ± 0.00226 E-score. With ACCTTGTA the binding signal was 0.203 ± 0.0145 E-score. With AACACTCT the binding signal was 0.35 ± 0.036 E-score. For CTCAGACA, the binding signal was 0.189 ± 0.00366 E-score. Work on ACGTAATC yielded a binding signal of 0.186 ± 0.0139 E-score. Sequence CGTGTGTA has a binding signal of 0.296 ± 0.0261 E-score. AACACTCG was tested, and the binding signal was 0.337 ± 0.0357 E-score. With GTAACAGA the binding signal was 0.16 ± 0.00854 E-score. In the case of CAACAACA, the binding signal is reported as 0.195 ± 0.00619 E-score. CACCCTGC was tested, and the binding signal was 0.293 ± 0.0291 E-score. CTAACCCC showed a binding signal of 0.223 ± 0.0193 E-score. Sequence GGCGAACA has a binding signal of 0.198 ± 0.0404 E-score. AGACCCCA was tested, and the binding signal was 0.175 ± 0.0169 E-score. Work on ACACTAGG yielded a binding signal of 0.381 ± 0.0153 E-score. ACACGTCC showed a binding signal of 0.373 ± 0.00921 E-score. In the case of CACTCGAG, the binding signal is reported as 0.172 ± 0.0369 E-score. Sequence GACACCTC has a binding signal of 0.4825 ± 0.00161 E-score. For CGTGTCAA, the binding signal was 0.409 ± 0.00885 E-score. With AGGCTACC the binding signal was 0.187 ± 0.00757 E-score. Sequence CATGGACA has a binding signal of 0.216 ± 0.0185 E-score. CTACCACA gave a binding signal of 0.154 ± 0.0418 E-score. Work on ACTGATAC yielded a binding signal of 0.295 ± 0.00533 E-score. CACGAGAA was tested, and the binding signal was 0.2024 ± 0.00175 E-score. AAACCCCT was tested, and the binding signal was 0.178 ± 0.0353 E-score. Work on GAGGGGAC yielded a binding signal of 0.2 ± 0.0143 E-score. Work on GACACTCA yielded a binding signal of 0.422 ± 0.00429 E-score. CCGCAAGG was tested, and the binding signal was 0.15 ± 0.00344 E-score. For CCACTCCA, the binding signal was 0.152 ± 0.00234 E-score. For TAACACCA, the binding signal was 0.477 ± 0.00686 E-score. CTCCCCGC showed a binding signal of 0.168 ± 0.0157 E-score. CTACTCCC gave a binding signal of 0.228 ± 0.0226 E-score. In the case of AGTTGGGG, the binding signal is reported as 0.16 ± 0.00841 E-score. Work on CCAGTAAC yielded a binding signal of 0.161 ± 0.0301 E-score. Sequence ACAACCCC has a binding signal of 0.207 ± 0.03 E-score.
